Experiments:
Assay type in all cases: functional
[1] = test system: Plasmodium falciparum; experiment: GSK_TCMDC: Inhibition of Plasmodium falciparum 3D7 in whole red blood cells, using parasite LDH activity as an index of growth. Test compounds present at 2uM
[2] = test system: Plasmodium falciparum; experiment: GSK_TCMDC: Inhibition of Plasmodium falciparum Dd2 in whole red blood cells, using parasite LDH activity as an index of growth. Test compounds present at 2uM
[3] = test system: HepG2; experiment: GSK_TCMDC: Percent inhibition of human HepG2 cell line. Test compounds present at 10uM.

| SMILES | Inhibition [1] | Inhibition [2] | Inhibition [3] |
| --- | --- | --- | --- |
| NC(=O)c1ccccc1Nc1nc(Nc2cc[nH]n2)ncc1Cl | 96% | 93% | 67% |
| O=C(NCc1cccc(F)c1)Nc1ccc(-c2ccc(-c3nc4cc(C(F)(F)F)ccc4[nH]3)cc2)cc1 | 100% | 24% | 46% |
| Cc1cccn2c(=O)c3cc(C(=O)NC(C)c4ccccc4)c(=N)n(CCc4ccccc4)c3nc12 (configuration not stated) | 100% | 82% | 5% |
| Cl.N#Cc1ccc2c(c1)CCN(CCC1CCC(NC(=O)c3cccc(-c4ccc(F)cc4)c3)CC1)CC2 (configuration not stated) | 92% | 10% | 32% |
| Cc1nc(-c2ccncc2)sc1C(=O)Nc1ccc(Cl)cc1C(=O)Nc1ccc(Cl)cc1 | 98% | 47% | 2% |
| O=C(O)C(F)(F)F.Oc1ccc(CCNc2nc(NCCCOc3ccccc3-c3ccncc3)nc(N3CCNCC3)n2)cc1 | 96% | 0% | 8% |
| Clc1ccc(-c2ccc(CNCCCN3CCCC3)cc2)cc1 | 91% | 21% | 47% |
| CCCCNC(=O)[C@H](CC1CCCCC1)NC(=O)c1ccc(O)c(-c2ccc(OC)cc2)c1 | 89% | 12% | 0% |
| CCOc1cc(CC)ccc1C1CCN(CCCCNC(=O)c2ccc(NC(=O)c3ccc(Cl)cc3)cc2)CC1.Cl | 100% | 58% | 11% |
| COc1cc(Nc2nccc(N3CCC(NC(=O)c4cccc(C#N)c4)C3)n2)cc(OC)c1OC (configuration not stated) | 91% | 76% | 13% |
| COc1cc(N)c(Cl)cc1C(=O)NCC1CCN(c2nc(C)cc(C)n2)CC1 | 96% | 95% | 0% |
| CN(C)c1ccc(CN2CCC(NC(=O)c3ccc(-c4ccc(N(C)C)cc4)s3)CC2)cc1.O=C(O)C(F)(F)F | 93% | 21% | 24% |
| COC(=O)Cc1ccc(N)c2ccccc12.Cl | 98% | 0% | 2% |
| CC(C)(C)c1ccc(C(=O)N2CCC3(CC2)C(=O)N(CC(=O)NCC2CCCO2)CN3c2ccccc2)cc1 (configuration not stated) | 100% | 100% | 8% |
| Br.CCCCCCn1c2c(c(=N)c3c1CCC3)CCCC2 | 99% | 76% | 31% |
| Cc1ccc(NC(=O)c2cc(Br)cc(N3CCCN(C)CC3)c2)cc1F.O=C(O)C(F)(F)F | 87% | 1% | 15% |
| Cc1noc(C)c1-c1cccc(CNCc2ccc(-c3cccc(-c4nc5cccc(C)c5[nH]4)c3)cc2)c1.O=C(O)C(F)(F)F | 100% | 94% | 24% |
| CC(C)(CNC(=O)[C@H]1CCCCN1)c1nc(-c2ccc(Cl)c(O)c2)c(-c2ccncc2)[nH]1.Cl | 98% | 98% | 6% |
| Cc1cc(NC(c2ccc(Cl)cc2)c2ccc3cccnc3c2O)no1 (configuration not stated) | 88% | 26% | 50% |
| CN(C)c1ccc(NC(=O)Nc2ccnc3ccc(Br)cc23)cc1.Cl | 91% | 21% | 0% |
| CC[C@H](C)[C@H](NC(=O)[C@H](CC1CCCCC1)[C@H](CC)N(O)C=O)C(=O)Nc1ccccn1 | 96% | 95% | 14% |
| OC(c1ccccc1)C1CN(CCc2ccccc2)CCC1(O)c1ccccc1 (configuration not stated) | 97% | 92% | 0% |
| CCCC(C)Nc1nc(C)cc(N[C@@H](Cc2ccccc2)C(=O)NCCc2ccccc2)n1.O=C(O)C(F)(F)F (some centres not stated) | 97% | 68% | 11% |
| Cl.NC1=NC(c2ccccc2)N(c2ccc(Cl)c(Cl)c2)C(N)=N1 (configuration not stated) | 94% | 0% | 13% |
| COc1ccc(Nc2ccnc3cc4ccccc4cc23)cc1.Cl | 100% | 73% | 32% |
| CCNc1cc(CCCC(=O)OCC)nc(Nc2ccc(C)cc2)n1.O=C(O)C(F)(F)F | 100% | 63% | 17% |
| Cl.N=C(N)NN=Cc1cc2ccccc2c2ccccc12 | 100% | 63% | 25% |
| O=C(Nc1ccc(F)cc1)NC1CCN(c2ccnc3cc(Cl)ccc23)CC1.O=C(O)C(F)(F)F | 97% | 57% | 10% |
| C=CCc1cc(SC)ccc1Oc1ccc(N)cc1.Cl | 96% | 2% | 12% |
